{"source": "paper PMC4336329", "about": "(PLoS ONE, 2015)", "note": "Among all 310,000 compounds or so, about 14,000 (4.5%) showed an effect of 50% or more. Effects have a minus sign here. The sample as a whole holds a higher share of strong results than the screen did.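 Further: peak tail current of the secondary pulse compared with the same well before compound.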", "data": [{"biological_target": "human ether-à-go-go-related gene (hERG) potassium channel (human, UniProt Q12809)", "sequence (Q12809 whole entry, looked up)": "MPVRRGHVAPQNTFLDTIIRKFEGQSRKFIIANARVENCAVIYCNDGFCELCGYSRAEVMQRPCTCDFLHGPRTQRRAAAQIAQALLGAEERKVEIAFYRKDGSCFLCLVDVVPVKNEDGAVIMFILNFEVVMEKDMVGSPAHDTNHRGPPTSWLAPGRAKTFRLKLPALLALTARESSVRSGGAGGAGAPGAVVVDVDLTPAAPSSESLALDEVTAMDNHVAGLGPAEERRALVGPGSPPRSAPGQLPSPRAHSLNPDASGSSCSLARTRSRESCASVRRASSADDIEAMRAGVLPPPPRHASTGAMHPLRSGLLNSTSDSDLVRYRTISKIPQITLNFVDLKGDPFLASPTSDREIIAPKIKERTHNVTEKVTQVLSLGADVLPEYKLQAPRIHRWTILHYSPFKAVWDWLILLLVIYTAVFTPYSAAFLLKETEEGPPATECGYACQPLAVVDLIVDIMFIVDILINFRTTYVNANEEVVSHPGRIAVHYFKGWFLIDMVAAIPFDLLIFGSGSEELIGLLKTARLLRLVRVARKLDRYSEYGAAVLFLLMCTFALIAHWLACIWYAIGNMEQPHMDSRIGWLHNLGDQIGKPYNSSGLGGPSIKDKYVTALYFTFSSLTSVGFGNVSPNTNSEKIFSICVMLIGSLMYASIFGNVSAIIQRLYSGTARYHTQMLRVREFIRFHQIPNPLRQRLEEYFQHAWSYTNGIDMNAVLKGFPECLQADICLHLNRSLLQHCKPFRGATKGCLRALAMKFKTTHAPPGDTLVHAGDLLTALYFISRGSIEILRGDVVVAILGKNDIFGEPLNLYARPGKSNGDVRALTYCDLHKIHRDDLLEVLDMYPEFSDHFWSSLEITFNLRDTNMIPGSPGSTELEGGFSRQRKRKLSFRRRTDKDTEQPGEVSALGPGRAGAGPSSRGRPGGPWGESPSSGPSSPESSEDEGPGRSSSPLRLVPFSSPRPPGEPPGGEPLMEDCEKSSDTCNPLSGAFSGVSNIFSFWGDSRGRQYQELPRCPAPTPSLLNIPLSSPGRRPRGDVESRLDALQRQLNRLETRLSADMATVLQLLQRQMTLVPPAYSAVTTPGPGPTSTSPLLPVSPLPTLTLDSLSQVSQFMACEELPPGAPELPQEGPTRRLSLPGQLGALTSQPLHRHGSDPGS", "assay": "primary screen, population patch clamp on CHO cells stably expressing hERG; higher = less effect of the substance", "units": {"hERG current change (%, negative = inhibition) at 10uM": "%"}, "values": [{"smiles": "c1ccc(C2CCC(N3CCC(N4CCCCC4)CC3)CC2)cc1", "note": "(stereo not shown)", "hERG current change (%, negative = inhibition) at 10uM": 10.8}, {"smiles": "O=P(Nc1c(Cl)cccc1Cl)(c1ccccc1)c1nc2c(s1)CCCC2", "note": "(stereo not shown)", "hERG current change (%, negative = inhibition) at 10uM": 10}, {"smiles": "COc1ccc(CN2CCN(c3ccccc3OC)CC2)cc1OC.O=C(O)C(=O)O", "hERG current change (%, negative = inhibition) at 10uM": -57.9}, {"smiles": "COc1ccc(S(=O)(=O)N2CCCN(CC(=O)Nc3ccc(OC)c(Cl)c3)CC2)cc1", "hERG current change (%, negative = inhibition) at 10uM": -33.3}, {"smiles": "CC(=O)N(CCc1ccccc1C)Cc1cc2ccc(C)cc2[nH]c1=O", "hERG current change (%, negative = inhibition) at 10uM": -18.3}, {"smiles": "CCn1ncc(/C=C2/SC(=S)NC2=O)c1C", "hERG current change (%, negative = inhibition) at 10uM": 23.6}, {"smiles": "O=S(NC1CCCCC1)C12CC3CC(CC(C3)C1)C2", "note": "(stereo not shown)", "hERG current change (%, negative = inhibition) at 10uM": -12.4}, {"smiles": "Cc1cccc(N2CCN(C(=O)Cn3cccc3C(=O)c3ccccc3)CC2)c1C", "hERG current change (%, negative = inhibition) at 10uM": -17.2}, {"smiles": "Cc1ccc(NS(=O)(=O)c2ccc(C)c(C(=O)N3CCN(C)CC3)c2)cc1.Cl", "hERG current change (%, negative = inhibition) at 10uM": -14.8}, {"smiles": "O=C(COC(=O)C1CCC1)Nc1ccccc1Sc1ccccc1", "hERG current change (%, negative = inhibition) at 10uM": 7.34}, {"smiles": "Cc1ccc(OCC(=O)Nc2oc(-c3ccccc3)c(-c3ccccc3)c2C#N)cc1", "hERG current change (%, negative = inhibition) at 10uM": 17.7}, {"smiles": "Cl.NC(=O)c1c(NC(=O)Cc2ccccc2)sc2c1CCN(Cc1ccccc1)C2", "hERG current change (%, negative = inhibition) at 10uM": 7.96}, {"smiles": "COc1ccccc1CCNC(C)CCc1ccc(O)cc1", "note": "(stereo not shown)", "hERG current change (%, negative = inhibition) at 10uM": -52.5}, {"smiles": "CC(C)(C)OC(=O)N1CCC(CC2CC(c3ccccc3)=NO2)(C(=O)NCc2ccccc2)CC1", "note": "(stereo not shown)", "hERG current change (%, negative = inhibition) at 10uM": -18.3}, {"smiles": "CCOC(=O)c1ccc(NC(=S)NC2CCCC2)cc1", "hERG current change (%, negative = inhibition) at 10uM": -7.86}, {"smiles": "CC(=O)c1cccc(OCc2cc(C(=O)NCCC3=CCCCC3)no2)c1", "hERG current change (%, negative = inhibition) at 10uM": 7.85}, {"smiles": "Cc1cc(C)n(C(=O)CNC(=O)C2COc3ccccc3O2)n1", "note": "(stereo not shown)", "hERG current change (%, negative = inhibition) at 10uM": 14.5}, {"smiles": "CCCCN(CCCC)C(=O)CCS(=O)(=O)c1ccc2c(c1)n(C)c(=O)c(=O)n2C", "hERG current change (%, negative = inhibition) at 10uM": -69.2}, {"smiles": "Cc1sc2nc(COC(=O)c3cccc(OC(F)F)c3)[nH]c(=O)c2c1C", "hERG current change (%, negative = inhibition) at 10uM": 0.0335}, {"smiles": "C#CCN(Cc1ccco1)C(=O)c1ccc(OC2CCN(Cc3ccccn3)CC2)cc1", "hERG current change (%, negative = inhibition) at 10uM": -66.9}, {"smiles": "CCCc1cc(=O)oc2cc(C)cc(OC(C)C(=O)NCc3ccccn3)c12", "note": "(stereo not shown)", "hERG current change (%, negative = inhibition) at 10uM": -8.3}, {"smiles": "CCn1cnc2cc(NCc3cccs3)ccc21", "hERG current change (%, negative = inhibition) at 10uM": -15.9}, {"smiles": "O=C(c1ccc(Cl)cc1)N1CCN(c2ccc(F)cc2)CC1", "hERG current change (%, negative = inhibition) at 10uM": -34}, {"smiles": "CCn1c(=N)c(C(=O)NCCCOC)cc2c(=O)n3cccc(C)c3nc21", "hERG current change (%, negative = inhibition) at 10uM": -61.4}, {"smiles": "CN(C)CC1CCCCC1OC(=O)c1ccc(Cl)c(Cl)c1.Cl", "note": "(stereo not shown)", "hERG current change (%, negative = inhibition) at 10uM": -52.1}, {"smiles": "CN(C(=O)/C=C/c1ccccc1)C1CCS(=O)(=O)C1", "note": "(stereo not shown)", "hERG current change (%, negative = inhibition) at 10uM": -0.518}, {"smiles": "CCn1c(/C=C/N(C)c2ccccc2)[n+](CC)c2ccc(Cl)cc21.[I-]", "hERG current change (%, negative = inhibition) at 10uM": -16}, {"smiles": "CCOC(=O)N1CCN(C(=O)c2cccn3c(=O)c4cc(Cl)ccc4nc23)CC1", "hERG current change (%, negative = inhibition) at 10uM": -65.7}, {"smiles": "CCOc1cc(C=C(C(=O)OC)C(=O)OC)ccc1OCc1ccc([N+](=O)[O-])cc1", "hERG current change (%, negative = inhibition) at 10uM": 4.17}, {"smiles": "O=C(CSc1ccc2nnc(-c3cccnc3)n2n1)N1CCOCC1", "hERG current change (%, negative = inhibition) at 10uM": -25}, {"smiles": "CC(C)CN1CCN(Cc2cccc3ncccc23)CC1CCO", "note": "(stereo not shown)", "hERG current change (%, negative = inhibition) at 10uM": -2.49}, {"smiles": "CCOC(=O)c1nn(-c2cccc(C)c2)c2nnc(Cc3ccc(C)cc3)c(=O)n12", "hERG current change (%, negative = inhibition) at 10uM": -16.1}, {"smiles": "COc1ccc(Nc2cc(C)nc3ccc(OC)cc23)cc1", "hERG current change (%, negative = inhibition) at 10uM": -52.3}, {"smiles": "COc1ccc(-c2nc(NC(=O)CCNC(=O)c3ccco3)sc2C)cc1", "hERG current change (%, negative = inhibition) at 10uM": -11.1}, {"smiles": "O=C(c1cccc2ccccc12)N1CCN(c2ccccc2F)CC1", "hERG current change (%, negative = inhibition) at 10uM": -9.72}, {"smiles": "Cc1cccc(NC(=O)CCC2CCN(C(=O)c3ccc(C)s3)CC2)c1", "hERG current change (%, negative = inhibition) at 10uM": -65.5}, {"smiles": "CC1Oc2ccccc2N(CC(=O)NCc2ccccc2)C1=O", "note": "(stereo not shown)", "hERG current change (%, negative = inhibition) at 10uM": 6.53}, {"smiles": "CC(C)CC(COCc1cccc(C(F)(F)F)c1)N1CCN(C(=O)c2cccc(C(F)(F)F)c2)CCC1=O", "note": "(stereo not shown)", "hERG current change (%, negative = inhibition) at 10uM": -12}, {"smiles": "CC1CCCCN1Cc1c(O)ccc2c(=O)c(-c3nc4ccccc4s3)coc12", "note": "(stereo not shown)", "hERG current change (%, negative = inhibition) at 10uM": -48}, {"smiles": "NNC(=S)NC1CCS(=O)(=O)C1", "note": "(stereo not shown)", "hERG current change (%, negative = inhibition) at 10uM": 22.1}, {"smiles": "O=C(Nc1ccc(Cc2ccncc2)cc1)c1ccc(Br)o1", "hERG current change (%, negative = inhibition) at 10uM": -35.8}, {"smiles": "CC(NCc1ccccc1Cl)C(O)c1ccccc1.Cl", "note": "(stereo not shown)", "hERG current change (%, negative = inhibition) at 10uM": 4.31}, {"smiles": "COc1ccc(C2Nc3ccccc3C(=O)N2Cc2ccco2)cc1CN1C(=O)c2ccccc2C1=O", "note": "(stereo not shown)", "hERG current change (%, negative = inhibition) at 10uM": -20.7}, {"smiles": "CCOc1ccc(OCC)c(NC(=O)C2CCN(S(=O)(=O)c3c(C)[nH]c(=O)[nH]c3=O)CC2)c1", "hERG current change (%, negative = inhibition) at 10uM": 7.51}, {"smiles": "O=S(=O)(Nc1ccc(Cc2ccncc2)cc1)c1ccc(Cl)cc1", "hERG current change (%, negative = inhibition) at 10uM": 12.4}, {"smiles": "O=C(O)CC(CC(=O)Nc1ccc2ccccc2n1)c1ccccc1", "note": "(stereo not shown)", "hERG current change (%, negative = inhibition) at 10uM": 9.58}, {"smiles": "CCOc1cc(C2C(C(=O)OC)=CN(C3CCCC3)C=C2C(=O)OC)cc(Br)c1O", "hERG current change (%, negative = inhibition) at 10uM": -1.51}, {"smiles": "Cc1ccc(C(=O)N2CCC(C(=O)c3ccc(Cl)cc3)CC2)cc1", "hERG current change (%, negative = inhibition) at 10uM": -68.4}, {"smiles": "CC1(C)CC(=O)c2cc(C(=O)NC3CCSC3=O)c(=O)n(-c3ccccc3)c2C1", "note": "(stereo not shown)", "hERG current change (%, negative = inhibition) at 10uM": -0.214}, {"smiles": "CC(C)c1ccc(O)c(NC(=S)NC(=O)c2cccnc2)c1", "hERG current change (%, negative = inhibition) at 10uM": 11}, {"smiles": "COc1ccccc1N1CCN(CC(O)COc2cccc3ccccc23)CC1.Cl.O", "note": "(stereo not shown)", "hERG current change (%, negative = inhibition) at 10uM": -61}, {"smiles": "CN(Cc1ccc(C#CCCO)cc1)CC1CCCN(CCc2ccc(Cl)cc2)C1", "note": "(stereo not shown)", "hERG current change (%, negative = inhibition) at 10uM": -70.9}, {"smiles": "COc1ccccc1C(=O)Nc1nc(-c2cccs2)c(NC(C)=O)s1", "hERG current change (%, negative = inhibition) at 10uM": -7.05}, {"smiles": "CCN(CC)CCN(C(=O)c1ccc2c(c1)CCCC2)c1nc2c(C)cccc2s1.Cl", "hERG current change (%, negative = inhibition) at 10uM": -30.2}, {"smiles": "Br.N=c1n(CC(=O)c2ccc([N+](=O)[O-])cc2)c2ccccc2n1Cc1ccccc1Cl", "hERG current change (%, negative = inhibition) at 10uM": -23.6}, {"smiles": "CCc1ccc(-c2cc(C(=O)O)c3ccccc3n2)s1", "hERG current change (%, negative = inhibition) at 10uM": 16.9}, {"smiles": "Cc1ccccc1OCCNc1cc(N2CCCCC2)ccc1[N+](=O)[O-]", "hERG current change (%, negative = inhibition) at 10uM": -17.2}, {"smiles": "O=C1C(CSCc2ccccc2)NC(=S)N1c1ccccc1", "note": "(stereo not shown)", "hERG current change (%, negative = inhibition) at 10uM": 16}]}]}
